Source: PubChem
Only a selection was taken, and hits are over-represented in it overall.
Tgondii IFNg – blocks Toxoplasma gondii growth in the presence of IFN-gamma | Toxoplasma gondii growth in IFN-gamma-treated host cells; active compounds read low | activity change, negative = inhibition, % (no concentration beside the values) | 69,000 compounds, 3.8% hits; in the data active = activity change below about -70%, passing the limit was not always enough;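 note: host cells are HeLa cells infected with Toxoplasma gondii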
An asterisk follows results filed as active; i = inactive.

SMILES	Tgondii IFNg
CCCc1oc(C(=O)N2CCN(C)CC2c2ccccc2)cc1CN1CCOCC1 (stereo not drawn)	7.7
CCC(C(=O)NCc1ccccn1)n1c2ccccc2c2cnn(C)c(=O)c21 (stereo not drawn)	10.8
Cc1cnn(Cc2nc(-c3ccc(NC(=O)c4ccccc4Cl)cc3)oc2C)c1	-84.3*
Cn1c(=O)cc(C(=O)Nc2ccc3c(c2)ncn3C2CCCCC2)[nH]c1=O	-2.3
CC(=O)Nc1ccc(OCc2ncc(C(F)(F)F)cc2Cl)cc1	-44.5
COc1ccc(-c2cc(=O)c3c(O)cc(O)cc3o2)cc1O	85.6
CN(C)S(=O)(=O)N1C[C@H]2CCC[C@]2(COCc2ccncc2)C1	191.1
c1ccc(-c2nnc(-c3ccccn3)nc2-c2ccccc2)cc1	-102.6*
CC(=O)Nc1ccc(C(=O)N(c2ccc(C)cc2)C2(C(=O)NCc3ccccc3)CCN(C(C)=O)CC2)cc1	79.5
CN(C)CCNC(=O)c1cc2c(s1)CCN2C(=O)C1CC1	2.4
COc1ccc2cc(-c3cc(-c4cc(Cl)cc(Cl)c4)nn3[C@@H](C)c3ccc(C(=O)NCCC(=O)O)cc3)ccc2c1	-72.7*
CCN(CC)C(=O)c1sc(NC(=O)c2c(OC)cccc2OC)c(C#N)c1C	-82.9*
Cc1cc(C(=O)N2CCCC(c3ccc(Cc4ccc(Cl)cc4)cn3)C2)nc(N(C)C)n1 (stereo not drawn)	-89.7*
CC(C)C[C@H](NC(=O)[C@H](CCc1ccccc1)NC(=O)CN1CCOCC1)C(=O)N[C@@H](Cc1ccccc1)C(=O)N[C@@H](CC(C)C)C(=O)[C@@]1(C)CO1	-63.3
Cc1oc(-c2cccc(Cl)c2)nc1CN1CCN(C(=O)Nc2cccc(Cl)c2)CC1	-3.1
CN(C)C(=O)COC[C@@]12CCO[C@H]1CCN(Cc1nccs1)C2	8.7
C[C@@H]1CN([C@@H](C)CO)S(=O)(=O)c2ccc(C#Cc3cccc(F)c3)cc2O[C@@H]1CN(C)S(=O)(=O)c1cn(C)cn1	31.8
CC(=O)Nc1ccc(C23CC4CC(CC(C4)C2)C3)c(C)c1	-56.5
CN1CCOCC2(CCCN(C(=O)Cc3cccs3)C2)C1 (stereo not drawn)	-3.1
Cc1nc(-c2cccc(-c3cccc4ccnn34)c2)no1	8.0
Cc1ccc(S(=O)(=O)Nc2ccc3c(c2)C(=O)N([C@@H](C)CO)C[C@H](C)[C@@H](CN(C)Cc2ccc(C(F)(F)F)cc2)O3)cc1	-59.9
Cc1cc2nccc(C3CCC(CNC(=O)c4cc(C(C)(C)C)nn4C)CC3)n2n1 (stereo not drawn)	-22.6
Cc1ccc(Sc2ccc(NC(=O)Nc3ccc(OC(F)(F)F)cc3)cn2)cc1	-66.8
Cc1cccc(NC(=O)c2nnn(Cc3nc(-c4ccc(Cl)cc4)oc3C)c2C)c1C	-3.8
Cn1c(=O)[nH]cc(CCN2CCc3[nH]nc(-c4ccc(F)c(F)c4)c3C2)c1=O	10.3
SMILES	Tgondii IFNg
CC1CCN(S(=O)(=O)c2ccc3c(c2)CCC(=O)N3CC(=O)N2CCOCC2)CC1	26.3
CC1(C(=O)NCc2ccc(F)cc2F)CCN(C(=O)Cc2cccc(F)c2)CC1	9.2
Cc1nc(OCC(=O)Nc2c(C)cccc2C)c2ccccc2n1	3.7
CC(C)(C)C(=O)NCCc1csc(-c2ccc(Cl)cc2)n1	148.3
O=C(O)C1CC(N2CCOCC2)CCN1Cc1ccsc1 (stereo not drawn)	90.2
O=C(c1cc2ccccc2[nH]1)N1CCC(c2[nH]ncc2Cc2ccccc2)CC1	-11.8
Cc1ncc(-c2ccnc(Nc3ccc(S(C)(=O)=O)cc3)n2)n1C(C)C	-77.1*
COCCN(Cc1ccc2c(c1)CCCN2C)S(=O)(=O)c1ccc2[nH]c(=O)ccc2c1	7.8
COc1ccccc1OC1CN(C(=O)c2cn3ccsc3n2)C1	-1.8
c1ccc(-c2cc3c(N4CCc5ccccc54)ncnc3s2)cc1	-42.7
CCOc1ccc(-c2nc(CN(C)S(=O)(=O)c3ccc(C)c(C)c3)c(C)o2)cc1	-102.3*
CN1C[C@H](C(=O)N[C@]2(C)O[C@@]3(O)[C@@H]4CCCN4C(=O)[C@H](Cc4ccccc4)N3C2=O)C[C@@H]2c3cccc4[nH]cc(c34)C[C@H]21	4.5
O=C(c1[nH]cnc1-c1ccccc1)N1C[C@H]2CC=CC[C@H]2C1	15.1
N#Cc1ccc(C#CCOC(=O)Nc2ccc(OC(F)(F)F)cc2)cc1	34.4
COCCSc1nnc(NC(=O)c2ccco2)s1	192.0
c1ccc(Oc2cnc3ccccc3n2)c(CN2CCOCC2)c1	19.2
Cc1ccc(-n2c(SCc3nc(-c4cccc(C)c4)oc3C)nc3c(=O)[nH]cnc32)cc1	i
Clc1ccccc1CNc1nc(-c2nnc(-c3ccccc3)o2)nc2ccccc12	-48.7
Cc1cc(C)n(CCCN(C)S(=O)(=O)c2ccc(OC3CCCC3)cc2)n1	-13.8
Cc1nc(-c2ccc(CNC(=O)c3cc(CC(C)C)nn3C)cc2)no1	-77.8*
Cn1ncc(Cl)c1-c1cc(C(=O)N[C@H](CN)Cc2cccc(F)c2)sc1Cl	-85.1*
CN1C(=O)CCc2cc(NC(=O)c3cccnc3)ccc21	22.9
O=C(CN1CCCC(OCc2ccccn2)C1)Nc1nc2ccccc2[nH]1 (stereo not drawn)	12.8
O=C(/C=C/c1ccccc1)c1ccc(O)cc1O	41.4
Cc1oc(-c2ccc(NC(=O)c3cc(F)ccc3Cl)cc2)nc1Cn1cccn1	-91.7*
SMILES	Tgondii IFNg
CN1C(=O)CCc2cc(NS(=O)(=O)c3cccc(Cl)c3)ccc21	-12.4
Cc1sc(-c2nc(C(C)C)cs2)cc1S(=O)(=O)N1CCC(C)CC1	-89.2*
C=CC(=O)Nc1cccc(OC)c1	16.9
CN(C(=O)c1cc(N2C[C@H]3CC=CC[C@H]3C2)ccn1)C1CCCCC1	-12.7
COc1ccccc1CN1C[C@H]2COC[C@@]2(CNC(=O)CC2CC2)C1	161.1
Cc1cc(NC(=O)c2cccc3ccccc23)cc(C)c1OCC(=O)N1CCOCC1	-2.3
Cc1cc(C(=O)N2CCC(N3CCCC(C(=O)N4CCOCC4)C3)CC2)no1 (stereo not drawn)	5.7
CO[C@H]1CN(C)C(=O)c2cc(NC(=O)c3ccc(Oc4ccccc4)cc3)ccc2OC[C@@H](C)NC[C@@H]1C	-113.9*
Cc1nc2ncccn2c1C(=O)N1CCCC2(C1)C(=O)Nc1ccccc12 (stereo not drawn)	-82.0*
Cn1cc(C[C@H]2[C@@H](OCC3CC3)CCN2Cc2ccoc2)cn1	-3.3
Cn1nc(-c2ccccc2)cc1C(=O)N1CCCC(c2cc(=O)[nH]cn2)C1 (stereo not drawn)	-8.7
Cc1cc(N2CCN(C(=O)c3cccc4c(C)c(C)[nH]c34)CC2)nc(C)n1	84.9
Cc1ccc(Nc2nc(-c3nnc(-c4ccccc4)o3)nc3ccccc23)cc1C	-22.3
CC(C)c1cc(C2CCCN2Cc2cccc(C(=O)Nc3cn(C)nn3)c2)no1 (stereo not drawn)	-16.1
Cc1ccc(NC(=O)CN2C(=O)CCc3cc(S(=O)(=O)N4CCCC4)ccc32)cc1Cl	-24.7
Cc1nc(-c2cn(CCN)nn2)n(-c2ccc3c(c2)CCC3)n1	-0.3
Nc1ccc(OCCN2CCCCCC2)cc1	9.8
Cc1ccc2[nH]cc(CCNC(=O)C3CCN(c4ccc(Cl)cc4)C3=O)c2c1 (stereo not drawn)	128.0
COCCCNC1=NCCNC12CCN(S(=O)(=O)c1cc(C)cc(C)c1)CC2	17.4
Cc1ccc(-c2nnc(-c3ccc4c(c3)OCO4)o2)cc1	112.8
CCN1c2cc(C)ccc2-n2cccc2C12CCN(C(=O)Nc1ccccc1)CC2	-12.9
Oc1c(F)cccc1CN1CC[C@@H](c2ccc3ccccc3c2)[C@H](O)C1	5.5
